Key:
Assay in all cases: log2 ratio of Biotin-Ahx-Ub-VS probe labelling (fragment/DMSO); higher = less target engagement (more negative = stronger competition), active = hit call of the paper (q ≤ 0.05, log2 ratio ≤ -1)
Conditions in all cases: compound concentration: 200 uM; treatment time: 3 h
OTUD6B = target: T1, OTUD6B (UniProt Q8N6M0)
T1 sequence (whole entry): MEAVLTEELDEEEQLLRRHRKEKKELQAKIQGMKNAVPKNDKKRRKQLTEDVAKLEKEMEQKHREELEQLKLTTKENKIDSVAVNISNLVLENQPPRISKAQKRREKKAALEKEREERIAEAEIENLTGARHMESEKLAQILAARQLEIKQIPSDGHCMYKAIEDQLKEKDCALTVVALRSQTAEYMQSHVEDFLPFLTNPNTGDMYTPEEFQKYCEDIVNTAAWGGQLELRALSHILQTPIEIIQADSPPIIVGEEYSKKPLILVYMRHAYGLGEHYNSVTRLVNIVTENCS
In short: (§1)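 Fragment (200 µM) or vehicle was incubated for 3 h with triplicate HEK293T lysate samples of 495 µg, which were then treated with Biotin-Ahx-Ub-VS at 0.5 µM final for 1 h. Labelled DUBs were enriched on NeutrAvidin, digested with LysC and trypsin, and analysed by diaPASEF LC-MS/MS. Values are average log2 fragment/vehicle ratios from an unpaired t-test on global-median-normalised Spectronaut label-free quantities, using proteins with ≥2 unique peptides.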

OTUD7B = target: T2, OTUD7B (UniProt Q6GQQ9)
T2 sequence (whole entry): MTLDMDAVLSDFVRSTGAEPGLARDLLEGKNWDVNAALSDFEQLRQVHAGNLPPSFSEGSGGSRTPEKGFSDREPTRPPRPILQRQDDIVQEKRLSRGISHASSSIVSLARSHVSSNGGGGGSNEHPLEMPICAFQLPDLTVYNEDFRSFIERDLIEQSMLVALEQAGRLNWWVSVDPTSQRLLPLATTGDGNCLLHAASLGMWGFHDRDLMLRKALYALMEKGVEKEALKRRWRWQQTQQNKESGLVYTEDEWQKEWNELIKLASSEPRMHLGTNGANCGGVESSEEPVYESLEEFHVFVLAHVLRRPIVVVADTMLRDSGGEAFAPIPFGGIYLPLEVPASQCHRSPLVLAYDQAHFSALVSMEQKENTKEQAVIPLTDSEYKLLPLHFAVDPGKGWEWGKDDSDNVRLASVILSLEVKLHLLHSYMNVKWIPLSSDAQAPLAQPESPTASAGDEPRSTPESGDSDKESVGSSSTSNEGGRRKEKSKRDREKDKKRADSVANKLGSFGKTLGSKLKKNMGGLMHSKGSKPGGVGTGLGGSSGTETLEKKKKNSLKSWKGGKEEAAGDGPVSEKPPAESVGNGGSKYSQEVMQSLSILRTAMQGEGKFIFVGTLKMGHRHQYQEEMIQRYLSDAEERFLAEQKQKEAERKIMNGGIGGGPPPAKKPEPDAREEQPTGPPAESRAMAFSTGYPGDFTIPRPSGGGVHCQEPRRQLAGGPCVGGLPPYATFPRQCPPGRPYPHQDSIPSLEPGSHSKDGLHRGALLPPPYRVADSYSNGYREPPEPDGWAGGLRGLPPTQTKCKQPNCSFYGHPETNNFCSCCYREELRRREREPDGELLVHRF
In short: as §1

PRPF8 = PRPF8 (UniProt Q6P2Q9)
In short: as §1

PSMD7 = target: T3, PSMD7 (UniProt P51665)
T3 sequence (whole entry): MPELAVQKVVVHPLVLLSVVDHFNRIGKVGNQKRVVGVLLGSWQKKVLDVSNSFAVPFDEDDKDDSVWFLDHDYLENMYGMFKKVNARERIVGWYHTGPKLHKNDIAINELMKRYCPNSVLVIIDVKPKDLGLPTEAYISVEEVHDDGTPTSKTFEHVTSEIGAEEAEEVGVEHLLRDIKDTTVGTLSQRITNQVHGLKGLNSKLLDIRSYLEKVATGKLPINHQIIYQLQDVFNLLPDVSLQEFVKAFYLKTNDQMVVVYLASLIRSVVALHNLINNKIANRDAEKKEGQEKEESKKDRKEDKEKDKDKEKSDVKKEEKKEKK
In short: as §1

UCHL1 = UCHL1 (UniProt P09936)
In short: as §1

UCHL3 = target: T4, UCHL3 (UniProt P15374)
T4 sequence (whole entry): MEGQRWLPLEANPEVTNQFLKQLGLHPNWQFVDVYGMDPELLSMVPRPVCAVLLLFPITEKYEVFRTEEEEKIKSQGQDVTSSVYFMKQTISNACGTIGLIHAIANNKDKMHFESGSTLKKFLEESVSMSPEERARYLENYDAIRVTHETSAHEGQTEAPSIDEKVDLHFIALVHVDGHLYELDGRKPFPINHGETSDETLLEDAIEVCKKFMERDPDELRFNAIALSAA
In short: as §1

UCHL5 = target: T5, UCHL5 (UniProt Q9Y5K5)
T5 sequence (whole entry): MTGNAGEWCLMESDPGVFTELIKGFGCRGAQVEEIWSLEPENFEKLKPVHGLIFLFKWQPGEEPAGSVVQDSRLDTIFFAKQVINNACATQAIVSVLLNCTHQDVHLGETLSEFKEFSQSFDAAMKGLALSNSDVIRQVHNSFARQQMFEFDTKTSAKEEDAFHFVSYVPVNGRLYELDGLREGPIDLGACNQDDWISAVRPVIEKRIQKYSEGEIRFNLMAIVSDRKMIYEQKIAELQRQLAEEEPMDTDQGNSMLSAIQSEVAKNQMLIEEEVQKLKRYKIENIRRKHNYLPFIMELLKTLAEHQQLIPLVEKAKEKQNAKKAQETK
In short: as §1

USP10 = USP10 (UniProt Q14694)
In short: as §1

USP15 = target: T6, USP15 (UniProt Q9Y4E8)
T6 sequence (whole entry): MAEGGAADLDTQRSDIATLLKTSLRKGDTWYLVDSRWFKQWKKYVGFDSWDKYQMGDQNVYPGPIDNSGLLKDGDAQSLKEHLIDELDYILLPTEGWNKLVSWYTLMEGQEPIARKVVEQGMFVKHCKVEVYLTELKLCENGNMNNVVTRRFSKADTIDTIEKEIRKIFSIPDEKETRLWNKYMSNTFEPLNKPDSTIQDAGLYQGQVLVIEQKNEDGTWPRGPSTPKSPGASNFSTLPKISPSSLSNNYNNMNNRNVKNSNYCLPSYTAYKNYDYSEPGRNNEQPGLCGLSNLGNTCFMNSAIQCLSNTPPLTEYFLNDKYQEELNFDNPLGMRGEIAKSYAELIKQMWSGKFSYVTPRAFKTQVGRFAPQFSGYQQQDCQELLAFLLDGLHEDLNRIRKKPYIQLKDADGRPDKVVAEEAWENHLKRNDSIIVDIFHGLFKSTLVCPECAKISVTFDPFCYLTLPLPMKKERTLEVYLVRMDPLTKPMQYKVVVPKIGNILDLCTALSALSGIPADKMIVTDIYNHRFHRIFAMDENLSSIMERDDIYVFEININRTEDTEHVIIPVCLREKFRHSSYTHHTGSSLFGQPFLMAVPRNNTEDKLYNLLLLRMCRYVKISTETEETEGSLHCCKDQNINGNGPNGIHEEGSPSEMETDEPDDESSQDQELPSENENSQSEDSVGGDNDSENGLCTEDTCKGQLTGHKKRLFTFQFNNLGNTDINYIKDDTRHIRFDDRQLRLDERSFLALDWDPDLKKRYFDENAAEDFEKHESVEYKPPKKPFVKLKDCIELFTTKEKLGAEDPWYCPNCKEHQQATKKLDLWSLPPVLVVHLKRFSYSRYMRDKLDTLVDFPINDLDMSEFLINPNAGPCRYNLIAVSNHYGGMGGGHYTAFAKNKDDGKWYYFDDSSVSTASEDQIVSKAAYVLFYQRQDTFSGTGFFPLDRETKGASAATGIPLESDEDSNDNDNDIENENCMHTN
In short: as §1

USP16 = USP16 (UniProt Q9Y5T5)
In short: as §1

Measured: log2 ratio of Biotin-Ahx-Ub-VS probe labelling

Chain of UCHL1 (P09936 whole entry, looked up): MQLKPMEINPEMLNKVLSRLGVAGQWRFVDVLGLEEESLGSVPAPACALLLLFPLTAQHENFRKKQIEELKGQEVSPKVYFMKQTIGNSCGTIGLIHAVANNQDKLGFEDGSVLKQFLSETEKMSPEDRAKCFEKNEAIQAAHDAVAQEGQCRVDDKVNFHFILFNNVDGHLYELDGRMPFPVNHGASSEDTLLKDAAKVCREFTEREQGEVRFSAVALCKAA
Chain of USP10 (Q14694 whole entry): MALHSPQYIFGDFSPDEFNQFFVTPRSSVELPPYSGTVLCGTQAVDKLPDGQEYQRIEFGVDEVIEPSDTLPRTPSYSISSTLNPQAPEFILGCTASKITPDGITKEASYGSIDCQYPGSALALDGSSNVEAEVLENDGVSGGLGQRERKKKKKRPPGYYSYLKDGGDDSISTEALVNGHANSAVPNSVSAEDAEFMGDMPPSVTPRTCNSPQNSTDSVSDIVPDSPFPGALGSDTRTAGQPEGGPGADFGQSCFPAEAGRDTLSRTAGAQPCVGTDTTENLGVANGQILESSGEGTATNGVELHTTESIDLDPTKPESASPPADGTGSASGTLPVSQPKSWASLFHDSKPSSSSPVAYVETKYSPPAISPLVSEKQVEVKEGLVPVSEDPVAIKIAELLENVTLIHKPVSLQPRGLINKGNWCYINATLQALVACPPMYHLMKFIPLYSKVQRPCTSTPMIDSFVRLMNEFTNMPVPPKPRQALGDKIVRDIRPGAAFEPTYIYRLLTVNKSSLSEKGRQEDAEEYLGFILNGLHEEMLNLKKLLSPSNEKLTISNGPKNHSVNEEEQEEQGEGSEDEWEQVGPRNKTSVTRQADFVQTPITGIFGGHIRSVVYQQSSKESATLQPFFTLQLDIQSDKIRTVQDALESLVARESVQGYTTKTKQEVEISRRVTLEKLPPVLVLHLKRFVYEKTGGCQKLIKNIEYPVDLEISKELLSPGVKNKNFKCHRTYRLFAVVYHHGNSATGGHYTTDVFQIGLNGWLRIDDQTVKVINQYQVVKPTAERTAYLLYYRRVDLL
Chain of USP16 (Q9Y5T5 whole entry, looked up): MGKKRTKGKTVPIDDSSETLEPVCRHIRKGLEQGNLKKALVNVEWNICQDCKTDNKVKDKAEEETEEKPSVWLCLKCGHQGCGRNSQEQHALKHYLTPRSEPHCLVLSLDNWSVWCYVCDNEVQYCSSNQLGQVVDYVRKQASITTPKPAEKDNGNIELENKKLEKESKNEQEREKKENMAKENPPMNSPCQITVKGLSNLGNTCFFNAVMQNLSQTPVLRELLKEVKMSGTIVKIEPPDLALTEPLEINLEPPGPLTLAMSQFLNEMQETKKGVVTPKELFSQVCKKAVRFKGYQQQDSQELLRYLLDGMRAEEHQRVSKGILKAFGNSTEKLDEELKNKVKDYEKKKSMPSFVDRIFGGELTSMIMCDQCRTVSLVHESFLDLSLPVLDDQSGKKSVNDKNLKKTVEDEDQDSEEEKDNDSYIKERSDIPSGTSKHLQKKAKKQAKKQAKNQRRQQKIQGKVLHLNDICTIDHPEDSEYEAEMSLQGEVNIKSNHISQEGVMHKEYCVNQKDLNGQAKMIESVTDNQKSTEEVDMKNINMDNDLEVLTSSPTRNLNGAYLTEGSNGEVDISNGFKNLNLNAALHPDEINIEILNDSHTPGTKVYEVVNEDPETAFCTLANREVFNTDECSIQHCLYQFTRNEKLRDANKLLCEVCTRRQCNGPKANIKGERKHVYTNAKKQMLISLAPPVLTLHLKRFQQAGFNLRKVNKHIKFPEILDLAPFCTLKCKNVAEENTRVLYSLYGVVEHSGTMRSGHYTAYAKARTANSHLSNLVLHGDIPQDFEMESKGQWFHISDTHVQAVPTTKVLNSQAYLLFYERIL

Cc1c(C#N)c(NC(=O)CCl)n(Cc2ccco2)c1C
active: OTUD7B -1.87 | UCHL1 -1.43
inactive: OTUD6B -0.163 | PRPF8 0.194 | PSMD7 0.0239 | UCHL3 0.496 | UCHL5 -0.133 | USP10 -0.259 | USP15 -0.505 | USP16 -0.818
